Consider 40 compounds from PubChem BioAssay (NCATS).

Values joined by “and” are separate entries in the source; they are usually repeats but may differ in a detail not shown here. Identical values can stand only once. Active and inactive are the calls of the source. The call rests on the fitted dose curve.
Potency means the concentration at half of the fitted maximal effect.

Sequence of Glucocorticoid receptor (Homo sapiens) (P04150 whole entry, looked up): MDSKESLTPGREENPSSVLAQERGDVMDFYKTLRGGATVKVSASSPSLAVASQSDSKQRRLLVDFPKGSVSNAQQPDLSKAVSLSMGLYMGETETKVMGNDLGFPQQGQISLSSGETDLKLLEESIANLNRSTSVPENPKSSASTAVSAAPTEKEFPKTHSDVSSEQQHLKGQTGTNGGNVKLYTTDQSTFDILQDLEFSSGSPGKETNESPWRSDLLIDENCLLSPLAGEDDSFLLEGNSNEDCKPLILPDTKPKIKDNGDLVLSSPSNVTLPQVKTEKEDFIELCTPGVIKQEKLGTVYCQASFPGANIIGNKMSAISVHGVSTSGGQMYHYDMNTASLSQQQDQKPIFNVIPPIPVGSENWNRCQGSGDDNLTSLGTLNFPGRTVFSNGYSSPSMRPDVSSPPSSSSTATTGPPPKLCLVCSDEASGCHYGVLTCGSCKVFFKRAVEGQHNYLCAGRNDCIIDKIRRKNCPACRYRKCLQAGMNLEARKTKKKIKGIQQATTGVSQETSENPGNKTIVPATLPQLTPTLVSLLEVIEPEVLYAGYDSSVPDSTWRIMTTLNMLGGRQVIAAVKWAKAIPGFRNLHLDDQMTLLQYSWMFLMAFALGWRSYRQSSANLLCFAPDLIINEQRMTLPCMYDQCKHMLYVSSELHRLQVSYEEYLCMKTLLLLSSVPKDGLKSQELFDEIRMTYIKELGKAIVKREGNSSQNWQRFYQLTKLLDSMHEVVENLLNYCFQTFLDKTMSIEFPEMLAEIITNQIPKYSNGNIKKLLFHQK

The test concerns the target Glucocorticoid receptor (Homo sapiens) (UniProt P04150). The experiment in a line: GR-EFC Redistribution (AID 451). As to conditions: CHO-K1 GR-EFC translocation, beta-gal luminescence, 2 h. An excerpt: NIH Molecular Libraries Screening Centers Network [MLSCN]
NIH Chemical Genomics Center [NCGC]
The glucocorticoid receptor (GR) is a cytoplasmic receptor that belongs to the nuclear receptor family of ligand-dependent transcription factors. Upon glucocorticoid binding to its receptor, the glucocorticoid-GR complex translocates into the nucleus, where it binds as a dimer to specific DNA sequences (glucocorticoid response elements), enhancing or suppressing transcription of a wide variety of glucocorticoid-responsive genes. In addition to their important roles in normal physiology and metabolism, glucocorticoids are administered exogenously as treatments for a wide variety of allergic, autoimmune, and neoplastic conditions. Identification of compounds that modulate aspects of GR signalling would be useful in dissecting glucocorticoid response pathways as well as developing GR modulators with more targeted clinical effects.
Traditionally, GR modulators have been identified using receptor binding or direct transactivation assays. However, assays for glucocorticoid-dependent nuclear translocation can also be used to screen for compounds affecting GR signaling.
Immunocytochemical staining has been used to assay for GR translocation, but is not suitable for high throughout screening due to the multiple reagent addition and wash steps required. Recently, a novel cell-based GR assay in Enzyme Fragment Complementation (EFC) format was developed by DiscoveRx (Fremont, CA). The assay uses EFC of b-galactosidase (b-gal) as an indicator of GR-translocation in engineered CHO-K1 biosensor cells. The enzyme acceptor (EA) fragment of b-gal resides in the nucleus , as designed through the use of a proprietary set of sequence additions and modifications. The small peptide enzyme donor (ED) fragment of b-gal is fused directly to the C-terminus of GR, and is localized in the cytoplasm is the absence of receptor signaling. Upon binding to a GR ligand, the complex translocates to the nucleus, where intact enzyme activity is restored by complementation and b-gal activity is detected. We optimized this GR-EFC assay in homogenous 1536-well plate assay format for high throughput screening.
NCGC Assay Protocol Summary:
CHO-K1 cells stably expressing NLS-enzyme acceptor fragment (EA) of b-gal and GR-enzyme donor (ED) fragment of b-gal were maintained in F12 medium (Invitrogen, Carlsbad, CA) at 37 Celsius degrees under a humidified atmosphere containing 5% CO2 and 95% air. The medium contained 10% FBS, 2 mM L-glutamine, 50 U/ml penicillin 50 ug/ml streptomycin, and 250 ug/ml hygromycin and 500 ug/ml G418 (Invitrogen).
GR-translocation was measured beta-gal enzyme activity using the PathHunter Detection Kit containing cell membrane permeablizing reagent and beta-gal substrate (DiscoveRx, Fremont, CA). All compounds were screened as titrations from 0.6 nM to 46 uM final concentration. The assay was performed in 1536-well format as follows:
5 uL cell suspension (1,000 cells)/well
Incubation at 37 Celsius degrees for two hours
1.25 uL 1X detection buffer from the kit supplied by DiscoveRx
Incubation at room temperature for one hour
Read plate in luminescence mode in ViewLux plate reader (PerkinElmer)
Keywords: NIH Roadmap, MLSCN, MLI, MLSMR, GR-EFC, GREFC, qHTS, NCGC
With `C[C@@]12CC[C@@H]3c4ccc(O)cc4C[C@H](CCCCCCCCCS(=O)CCCC(F)(F)C(F)(F)F)[C@H]3[C@@H]1CC[C@@H]2O` (stereo not given in full), the Potency was > 46 µM (inactive).

Turning to `N[C@H]1CCN(O)C1=O`, the Potency was > 46 µM (inactive). In the case of `CN1CCN(C2=Cc3ccccc3Oc3ccc(Cl)cc32)CC1` it was > 46 µM (inactive); in that of `C[C@@H](C[C@H](N)C(=O)O)C(=O)O`, > 9.22 µM (inactive). For `C[C@H](N)C(=O)O` the value was > 46 µM (inactive); for `CC(=O)O[C@H]1C[C@H]2CC[C@@H]3[C@H]4C[C@@H]([N+]5(C)CCCCC5)[C@@H](OC(C)=O)[C@]4(C)CC[C@@H]3[C@@]2(C)C[C@@H]1[N+]1(C)CCCCC1`, > 46 µM (inactive). In the case of `CCOC(=O)c1c(C)[nH]c2ccc3c(c12)CN1CCc2cc(OC)ccc2[C@@H]1O3` it was > 46 µM (inactive); in that of `C1CCC(N=C(NC23CC4CC(CC(C4)C2)C3)N2CCOCC2)CC1`, > 46 µM (inactive); in that of `O=c1nc2ccccc2c2n1C[C@H](CN1CCN(c3ccccc3)CC1)N2`, > 46 µM (inactive). As to `C#C[C@]1(O)CC[C@H]2[C@H]3CCC4=Cc5oncc5C[C@]4(C)[C@@H]3CC[C@]21C`, the Potency was > 46 µM (inactive). For `CSc1ccc2c(c1)[C@H](N1CCN(C)CC1)Cc1ccccc1S2` the value was > 46 µM (inactive) and > 20.6 µM (inactive).

With `COc1cc(COc2cc(N)c(Cl)cc2C(=O)CCC2CCN(CCNS(C)(=O)=O)CC2)cc(OC)c1`, the Potency is > 46 µM (inactive). In the case of `Cc1nc2ccc(NC(=O)Nc3ccnc4cccnc34)cc2o1` it was > 46 µM (inactive); in that of `O=C1c2ccccc2C(Cc2ccncc2)(Cc2ccncc2)c2ccccc21`, > 46 µM (inactive). For `CC(C)Oc1cccc(-n2c(CCc3c[nH]c4ccc(Br)cc34)nc3ccccc3c2=O)c1` the value was > 46 µM (inactive). For `Clc1cccc(C=NC=Nc2cccc(Cl)c2)c1` the value was > 46 µM (inactive); for `C[C@](N)(COP(=O)(O)O)C(=O)O`, > 46 µM (inactive); for `CCC(=O)O[C@H](CC(=O)O)C[N+](C)(C)C`, > 46 µM (inactive).

As to `NC1(C(=O)O)C[C@@H](C(=O)O)[C@H](C(=O)O)C1`, the Potency is > 46 µM (inactive). In the case of `CCC(=O)N[C@@H]1CCc2cccc(OC)c2C1` it was > 46 µM (inactive); in that of `COc1ccccc1N1CCN(C[C@@H]2CN3C(=O)N(C)c4ccccc4C3=N2)CC1`, > 46 µM (inactive).

`CC[N+](CC)(CC)CC`: the Potency is > 46 µM (inactive). In the case of `Cc1c(C2CCN(CCc3ccccc3)CC2)noc1-c1ccc(Cl)cc1` it was > 46 µM (inactive). Turning to `O=C1CC[C@H](N2C(=O)c3ccccc3C2=O)C(=O)N1`, the Potency was > 46 µM (inactive) and > 20.6 µM (inactive). For `COc1[nH]c2ccc(F)cc2c1C(=O)OCC1CCN(CCNS(C)(=O)=O)CC1` the value was > 46 µM (inactive). In the case of `CSc1nc(N)c2ncn([C@H]3O[C@H](COP(=O)(O)OP(=O)(O)OP(=O)(O)O)[C@@H](O)[C@@H]3O)c2n1` it was > 46 µM (inactive); in that of `O=C(O)c1c(Br)c(Br)c(Br)c(Br)c1C1c2ccc(O)cc2Oc2cc(O)ccc21`, > 9.22 µM (inactive). In the case of `N[C@H](C(=O)O)C1[C@H](C(=O)O)[C@H]1C(=O)O` (stereo not given in full) it was > 46 µM (inactive). For `S=C(S)O[C@@H]1C[C@@H]2C[C@H]1[C@@H]1CCC[C@H]21`, the Potency is > 46 µM (inactive). Take `COc1ccc(-c2nc(C(=O)N3CCN(C)CC3)sc2-c2ccc(OC)cc2)cc1`: the Potency is > 46 µM (inactive).

For the compound `N[C@H](Cc1ccc(Cl)cc1)C(=O)O`, the Potency was > 46 µM (inactive).

As to `CC(C)C[C@H]1C(=O)N2CCC[C@@H]2[C@]2(O)O[C@](NC(=O)[C@@H]3C=C4c5cccc6[nH]c(Br)c(c56)C[C@H]4N(C)C3)(C(C)C)C(=O)N12`, the Potency is > 46 µM (inactive). Consider `CC1(C)CO[C@H](CC(=O)O)CN1`, for which the Potency was > 46 µM (inactive). In the case of `Cc1c(C(=O)NN2CCOCC2)nn(-c2ccc(Cl)cc2Cl)c1-c1ccc(I)cc1` it was > 46 µM (inactive); in that of `O=C(c1ccccc1)[C@@H]1O[C@H]1c1ccc(-c2ccccc2)cc1`, > 46 µM (inactive). For `CCCCC(=O)NCCc1c(Cc2ccccc2)[nH]c2ccccc12` the value was > 46 µM (inactive). In the case of `C[C@@H](NCc1cc(Br)cc2[nH]c(=O)c(=O)[nH]c12)P(=O)(O)O` it was > 46 µM (inactive). On to `C=CC(C)(C)c1[nH]c2ccccc2c1C1=C(O)C(=O)C(c2c[nH]c3c(CC=C(C)C)cccc23)=C(O)C1=O`, for which the Potency is > 46 µM (inactive). In the case of `O=C1CCc2c(ccc3ccccc23)O1` it was > 46 µM (inactive); in that of `CNC(=O)[C@H]1O[C@H](n2cnc3c(NCc4cccc(I)c4)nc(Cl)nc32)[C@@H](O)[C@@H]1O`, > 46 µM (inactive).
